Results filed as inconclusive are left out. The source made the active and inactive calls. Calls follow the shape of the full dose curve.
Target: Peroxisome proliferator-activated receptor delta (Homo sapiens) (UniProt Q03181)
Test: qHTS assay for small molecule agonists of peroxisome proliferator-activated receptor delta signaling (AID 588534)
Details: HEK293T PPARdelta-UAS-bla, beta-lactamase ratio, 18 h; series mostly up to 76.7 µM
Summary of the method: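 Titration series tested in agonist mode on beta-lactamase reporter cells; 18 hrs at 37 C after a 5 hr pre-incubation. Readout: CCF4 fluorescence, 2 hrs RT. Hill equation gives EC50 and maximal response.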

Peroxisome proliferator-activated receptor delta (Homo sapiens), sequence (Q03181 whole entry, looked up): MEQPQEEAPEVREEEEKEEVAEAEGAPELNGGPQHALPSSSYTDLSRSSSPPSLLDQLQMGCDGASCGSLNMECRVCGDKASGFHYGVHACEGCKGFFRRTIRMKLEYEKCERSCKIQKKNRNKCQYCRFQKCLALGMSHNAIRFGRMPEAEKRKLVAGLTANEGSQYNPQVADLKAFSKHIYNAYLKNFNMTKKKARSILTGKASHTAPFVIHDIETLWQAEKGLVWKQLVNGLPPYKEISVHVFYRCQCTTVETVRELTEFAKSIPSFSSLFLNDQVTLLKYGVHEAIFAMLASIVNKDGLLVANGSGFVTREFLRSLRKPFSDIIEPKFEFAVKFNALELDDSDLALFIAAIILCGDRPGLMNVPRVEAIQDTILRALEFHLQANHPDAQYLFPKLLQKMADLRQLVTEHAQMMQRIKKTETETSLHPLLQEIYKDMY

SMILES	outcome
ClC/C=C/CCl	inactive
CCCCC(CC)CN1C(=O)C2C3C=CC(C3)C2C1=O (stereo unspecified)	inactive
CC(C)C=O	inactive
Clc1ccccn1	inactive
CCCCCNCCCCC	inactive
O=Cc1ccc(Cl)cc1	inactive
